Activity calls are given as the source filed them.
Key:
[1] = compound effects on lung adenocarcinoma cell viability – A549, calcein-AM fluorescence, 48 h, basal, profiling panel (AID 1162); conditions: higher = more signal
[2] = compound effects on differentiated 3T3-L1 adipocyte viability – cell-based, 3T3-L1 adipocytes, calcein-AM fluorescence, 48 h, basal, profiling panel (AID 1163); conditions: 3T3-L1 adipocytes viability, higher = more signal
[3] = compound effects on hepatocellular carcinoma cell viability – HepG2, calcein-AM fluorescence, 48 h, basal, profiling panel (AID 1164); conditions: higher = more signal
[4] = compound effects on multiple myeloma cell viability – MM1S, calcein-AM fluorescence, 48 h, basal, profiling panel (AID 1165); conditions: higher = more signal
[5] = calcein-AM signal in unstimulated myeloma cells – cell-based, calcein-AM fluorescence, 48 h, PK04 Diversity Set, profiling panel (AID 1166); conditions: RPMI8226 myeloma viability, higher = more signal;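 note: cells grown under basal conditions without added stimulus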
[6] = JC-1 mitochondrial signal, unstimulated HepG2 cells – cell-based, JC-1 fluorescence, 24 h, 100 nL compound, profiling panel (AID 1167); conditions: HepG2 mitochondrial potential, higher = more signal
[7] = JC-1 mitochondrial signal, unstimulated adipocytes – cell-based, JC-1 fluorescence, 3T3-L1 adipocytes, 24 h, 100 nL compound, profiling panel (AID 1168); conditions: JC-1 mitochondrial fluorescence, higher = more signal, called active from +8 up or from −8 down
[8] = JC-1 mitochondrial signal, unstimulated myeloma cells – cell-based, JC-1 fluorescence, RPMI8226, 24 h, 100 nL compound, profiling panel (AID 1169); conditions: JC-1 mitochondrial potential fluorescence, higher = more signal
[9] = JC-1 mitochondrial signal, unstimulated MM1S myeloma – cell-based, JC-1 fluorescence, 24 h, 100 nL compound, profiling panel (AID 1170); conditions: MM1S mitochondrial potential, higher = more signal
[10] = resazurin metabolic signal in A549 cells – cell-based, resazurin fluorescence, 24 h, PK04 Diversity Set, profiling panel (AID 1171); conditions: A549 viability, higher = more signal, called active from +8 up or from −8 down
Note: test concentration not given here.

| SMILES | z-score [1] | z-score [2] | z-score [3] | z-score [4] | z-score [5] | z-score [6] | z-score [7] | z-score [8] | z-score [9] | z-score [10] |
| --- | --- | --- | --- | --- | --- | --- | --- | --- | --- | --- |
| COc1ccc(O[C@H]2C=C[C@@H](c3ccccc3)O[C@@H]2COC(=O)CCC(C)=NO[C@@H](C)c2cc(-c3c(C)cc(C)cc3C)no2)cc1 | -0.845 | 0.0504 | 0.033 | 0.0731 | -0.644 | 0.48 | -1.34 (inactive) | 0.129 | -0.424 | 1.8 (inactive) |
| c1ccc(C2NCCc3c2[nH]c2ccccc32)cc1 (stereo not given) | -0.479 | 0.381 | -0.704 | -0.402 | -0.742 | -2.18 | -0.424 (inactive) | 0.0801 | 0.299 | 0.272 (inactive) |
| CC(=O)OC[C@H]1O[C@H](C#CCCCc2ccccc2)C=C[C@@H]1OC(C)=O | -0.442 | -0.0563 | -2.26 | -3.51 | -3.61 | -1.12 | 0.288 (inactive) | -0.861 | -2.26 | 0.899 (inactive) |
| CCCNC(=O)OC[C@H]1O[C@H](CCON=C[C@@H](OC)[C@H](C)C=CCC(=O)OC)C=C[C@@H]1Oc1ccc(OC)cc1 | 0.0666 | 0.764 | 0.97 | -0.902 | 0.122 | -0.12 | -0.277 (inactive) | 0.0719 | -0.118 | 1.2 (inactive) |
| O=C(CS)NCCCCCNC(=O)[C@H]1C[C@H]2C(=O)N3CCC[C@H]3C(=O)N2[C@H]1c1cccc(OCCO)c1 | 0.631 | -0.367 | 0.432 | -0.0388 | -0.198 | 2.21 | 0.0249 (inactive) | -0.736 | -0.419 | 0.477 (inactive) |
| CC(CCN1CCc2nc(-c3ccccc3)c(-c3ccccc3)cc2C1)=NO[C@@H](C)c1cn([C@H](CO)Cc2ccccc2)nn1 | 2.69 | 0.343 | 1.4 | -0.352 | -0.0077 | 1.87 | -0.353 (inactive) | 0.555 | 0.41 | -0.81 (inactive) |
| Cc1cc2c(nc1C)CCCN2CC(O)CN1CCN(C)CC1 (stereo not given) | 0.306 | 0.411 | -1.09 | 0.241 | -0.342 | -0.601 | -0.625 (inactive) | 0.142 | 0.842 | -0.726 (inactive) |
| CCOC(=O)CCN1C(=O)[C@H]2[C@H]3[C@H](O)[C@H](O)CC(=NOC[C@@H](O)COCc4ccco4)[C@@H]3CC[C@H]2C1=O | 0.14 | 0.171 | -0.324 | 0.366 | 0.557 | -0.906 | -0.125 (inactive) | -0.393 | -0.49 | -0.397 (inactive) |
| C=CCN1C(=O)[C@]2(O[C@H](CCn3cc(CCO)nn3)[C@@H]([Si](C)(C)c3ccc(OC)cc3)[C@@H]2C)c2cc(N3CCOC3=O)ccc21 | 0.0694 | 0.654 | -0.316 | -2.64 | -1.37 | 0.464 | -0.0813 (inactive) | -0.585 | -0.539 | 0.333 (inactive) |
| COC(=O)[C@@H]1CC[C@H](C)[C@@H](c2ccc(C)cc2)N1C(=O)c1ccc(C=NOC[C@@H](O)COCc2ccco2)cc1 | -0.181 | 0.346 | -0.807 | -1.32 | -1.46 | -2.38 | -0.747 (inactive) | 0.304 | -0.352 | -0.45 (inactive) |
| O=C(CS)NCCCCCNC(=O)[C@@H]1C[C@@H]2C(=O)N[C@@H](Cc3ccccc3)C(=O)N2[C@@H]1c1ccc(O)cc1 | 0.557 | 0.239 | 1.15 | 0.477 | 0.617 | -0.0506 | -0.325 (inactive) | 0.149 | -0.625 | -0.181 (inactive) |
| CN(C)C(=O)[C@@]1(Cc2ccccc2)N=C(c2ccc(OCCCO)cc2)O[C@H]1c1ccccc1CN=[N+]=[N-] | -0.309 | -0.562 | -0.903 | -0.74 | -2.6 | -0.12 | -0.775 (inactive) | -0.913 | -0.589 | -0.348 (inactive) |
| CC(C)=NOCc1cccc(-c2cc(-c3ccccc3)no2)c1 | -0.398 | 0.0768 | 0.0628 | -1.06 | -0.375 | -0.499 | -0.302 (inactive) | -0.112 | 0.354 | -0.798 (inactive) |
| CC(=O)OC[C@H]1O[C@@H](ON=C(C)CCN2CCc3nc(-c4ccccc4)c(-c4ccccc4)cc3C2)[C@H](OC(C)=O)[C@@H](OC(C)=O)[C@@H]1OC(C)=O | -0.21 | 0.565 | 0.69 | -0.0213 | -0.162 | 1.11 | -1.19 (inactive) | -0.522 | 0.231 | -0.282 (inactive) |
